Bioassay records (PubChem)
Most compounds without a hit are left out; they make up all but 3.2% or so of the library.
CRE-bla Fsk – alters forskolin-stimulated CRE reporter signaling in CHO cells. CHO CRE-bla reporter (cAMP response element driving beta-lactamase), forskolin EC10, beta-lactamase ratio. Potency, µM (top dose mostly 38.2 µM), inactives show at the top dose activity change, negative = inhibition, usual class: activators. 2.5% of 71,000 active. AID 662; active means well fitted activation curve with a large enough effect in the signal ratio, with a control signal flat, not every such curve was filed as active; inconclusive means small, poorly fitted or top-dose-only effect, or effect the other way, or a change in a side signal; the % refers to the signal ratio; further: % of control where 0% means no effect
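Cells were plated overnight at 37 °C, exposed to compound titrations plus EC10 NKH 477 for 3 h, then given CCF4 dye for 2 h at room temperature. Blue/green (460/530 nm) ratio was converted to %Activity and AC50 values calculated.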
ERK AVP block – blocks ERK signaling stimulated by vasopressin. HEK293-V1b, vasopressin-stimulated pERK AlphaScreen. Potency, µM (doses to about 57.5 µM), without a hit: at the highest dose activity, negative = inhibition, hits mostly inhibitors. 0.99% of 72,000 active. AID 995; further: on the % scale 0 is the no-effect control and ±100 the full control effect; nearly all actives have a fitted effect of over 55% in size
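HEK293 cells stably expressing V1b receptor, seeded overnight in 1% FBS, were treated with compounds for 30 min at 37C, then stimulated 5 min with 25 nM vasopressin; phospho-ERK read by AlphaScreen SureFire after lysis.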
15-hLO-2 inh – 15-hLO-2 (ALOX15B) enzyme inhibition; O15296; purified 15hLO-2, xylenol orange hydroperoxide absorbance; Potency, µM (doses to about 57.1 µM), inactives show at the highest dose activity change, negative = inhibition, actives largely listed as inhibitors; 0.56% of 110,000 active; AID 881; further: on the % scale 0 is the no-effect control and ±100 the full control effect; nearly all actives have a fitted effect of over 60% in size
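Purified human 15hLO-2 (50 nM final) preincubated with compounds 15 min at room temperature in 25 mM Hepes pH 7.5, 0.01% Triton X-100, then 45 uM arachidonic acid added for 90 min; hydroperoxide detected via ferrous/xylenol orange, 573/405 nm absorbance ratio.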
ALOX15 inhib – 15-hLO (ALOX15) enzyme inhibition; P16050; purified 15hLO-1, xylenol orange hydroperoxide absorbance; Potency, µM (titrated, usually from 57.1 µM), for inactives: at the top dose activity change, negative = inhibition, usual class: inhibitors; 1.4% of 74,000 active; further: on the % scale 0 is the no-effect control and ±100 the full control effect; nearly all actives have a fitted effect of over 55% in size
Target sequence (P16050 whole entry, looked up): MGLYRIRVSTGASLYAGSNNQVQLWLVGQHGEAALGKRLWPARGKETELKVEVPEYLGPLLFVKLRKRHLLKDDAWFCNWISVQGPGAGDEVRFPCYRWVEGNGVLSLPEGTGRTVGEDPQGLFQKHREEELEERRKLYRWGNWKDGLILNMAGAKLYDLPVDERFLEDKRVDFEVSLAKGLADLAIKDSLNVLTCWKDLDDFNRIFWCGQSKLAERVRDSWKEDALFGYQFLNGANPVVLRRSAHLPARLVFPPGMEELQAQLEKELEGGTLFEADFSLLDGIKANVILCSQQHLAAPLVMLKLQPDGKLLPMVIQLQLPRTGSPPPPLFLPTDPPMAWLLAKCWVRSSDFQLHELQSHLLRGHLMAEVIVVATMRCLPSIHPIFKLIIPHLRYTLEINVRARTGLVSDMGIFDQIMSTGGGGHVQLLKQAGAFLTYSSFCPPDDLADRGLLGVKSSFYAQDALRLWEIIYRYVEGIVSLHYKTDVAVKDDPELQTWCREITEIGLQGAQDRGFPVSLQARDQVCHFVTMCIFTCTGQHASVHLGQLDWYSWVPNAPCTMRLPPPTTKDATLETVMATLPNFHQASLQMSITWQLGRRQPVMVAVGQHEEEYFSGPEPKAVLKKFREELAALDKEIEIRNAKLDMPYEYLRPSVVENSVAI
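Hydroperoxide formed from arachidonic acid (50 uM) by purified human 15hLO-1 (40 nM) oxidizes ferrous iron, and the ferric-xylenol orange complex is read at 573 versus 405 nm. Compounds were preincubated 15 min; reaction ran 6 min at room temperature.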
An asterisk follows results filed as active; [ ] = another dose, or the depositor's remark. Unless noted, the call rests on the fitted dose curve; in most records, active means well fitted inhibition curve with a large enough effect; inconclusive means small, poorly fitted or top-dose-only effect; inactive means no such curve, though single readings can be large or run the other way. Potency means the concentration at half of the fitted maximal effect.

What do the screens show for `Cc1ccc2nc3c(cc2c1)CN(Cc1ccco1)C(=NCC1CCCO1)S3` (configuration not stated)?
CRE-bla Fsk: 1.4%; ERK AVP block: 5.2%; 15-hLO-2 inh: -19.6%; ALOX15 inhib: -29.4%

What do the screens show for `COc1ccc(N2CCN(C(=O)c3cc4c(-c5ccc(Cl)cc5)nn(C)c4s3)CC2)cc1`?
CRE-bla Fsk: 9.5%; ERK AVP block: inconclusive; 15-hLO-2 inh: 1.8%; ALOX15 inhib: -5.8%

What do the screens show for `Oc1[nH]c2ccccc2c1C=Nc1ccc2c(c1)OCCO2`?
CRE-bla Fsk: -6.2%; ERK AVP block: 20µM*; 15-hLO-2 inh: -14.7%; ALOX15 inhib: inconclusive

How did COc1ccc(CNc2ccnc(-c3ccccc3Cl)n2)c(OC)c1 do in these assays?
CRE-bla Fsk: -1.9%; ERK AVP block: -20.0%; 15-hLO-2 inh: 35.7%; ALOX15 inhib: 5.0%

How did CCOC(=O)c1ccccc1NC(=O)CSc1nc2ccccc2n1CC(=O)N1CCCC1 do in these assays?
CRE-bla Fsk: 2µM*; ERK AVP block: -16.5%; 15-hLO-2 inh: -0.1%; ALOX15 inhib: 10.2%

What do the screens show for `c1cc2c(cc1C(N1CCNCC1)N1CCNCC1)OCO2`?
CRE-bla Fsk: 7.2%[7.6 µM]; ERK AVP block: -27.0%[11.5 µM]; 15-hLO-2 inh: -7.3%[11.4 µM]; ALOX15 inhib: 6.3%[11.4 µM]

How did COc1cc(N=c2ssnc2Cl)cc(OC)c1OC do in these assays?
CRE-bla Fsk: 18.4%; ERK AVP block: 16.4%; 15-hLO-2 inh: 25.1µM*; ALOX15 inhib: 3.16µM*

How did C=CCCCC do in these assays?
CRE-bla Fsk: -9.1%; ERK AVP block: 16.0%; 15-hLO-2 inh: -11.3%; ALOX15 inhib: 4.7%

How did CCOc1ccc(C2=Nn3c(nnc3-c3cccnc3)SC2)cc1 do in these assays?
15-hLO-2 inh: 0.1%

Results for N#CC1=C(N)SC2(CCCCC2)SC1c1ccccc1 (configuration not stated) ?
CRE-bla Fsk: 8.3%; ERK AVP block: -11.5%; 15-hLO-2 inh: inconclusive; ALOX15 inhib: 25.1µM*

What do the screens show for `CN(C)C(=O)c1ccc(-c2nc(Nc3ccccc3)c3ccccc3n2)cc1`?
CRE-bla Fsk: 3.16µM*; ERK AVP block: inconclusive; 15-hLO-2 inh: -5.2%; ALOX15 inhib: -12.1%

Results for CC(=O)Nc1ccc(S(=O)(=O)Nc2nc3ccccc3nc2N2CCCC2)cc1 ?
CRE-bla Fsk: 12.6µM*; ERK AVP block: -8.9%; 15-hLO-2 inh: -7.8%; ALOX15 inhib: -0.9%

How did Cc1c(N(C)C)nc2ccccc2c1N do in these assays?
CRE-bla Fsk: -5.7%; ERK AVP block: -6.1%; 15-hLO-2 inh: -12.2%; ALOX15 inhib: -9.1%

What do the screens show for `CCN(CCNS(=O)(=O)c1ccc2c(c1)oc(=O)n2C)c1ccccc1`?
CRE-bla Fsk: -7.7%; ERK AVP block: -16.2%; 15-hLO-2 inh: -1.3%; ALOX15 inhib: 5.4%

Results for COc1ccc(CNc2ncncc2-c2ccccc2Cl)c(OC)c1 ?
CRE-bla Fsk: 14.9%; ERK AVP block: -13.7%; 15-hLO-2 inh: 44.0%; ALOX15 inhib: 1.1%

Results for CCOCCOC(=O)c1[nH]c2c(c1C)C(=O)CC(c1ccc(N(C)C)cc1)C2 (configuration not stated) ?
CRE-bla Fsk: -0.6%; ERK AVP block: 25.1µM*; 15-hLO-2 inh: -4.7%; ALOX15 inhib: -5.4%

Results for O=S(=O)(c1ccc2oc3ccccc3c2c1)N1CCOCC1 ?
15-hLO-2 inh: 2.4%

What do the screens show for `CCCN1C(=O)/C(=C/c2cc(C)n(C)c2C)SC1=Nc1ccc(OC)cc1`?
15-hLO-2 inh: -16.9%

How did COc1ccc(C(=O)c2cn[nH]c2-c2cc(Cl)ccc2O)cc1 do in these assays?
CRE-bla Fsk: inconclusive; ERK AVP block: 39.8µM*; 15-hLO-2 inh: -6.3%; ALOX15 inhib: 20µM*

Results for CCN(CC)CCNC(=O)CCCCn1c(=S)[nH]c2c([nH]c3ccc(OC)cc32)c1=O ?
CRE-bla Fsk: -1.8%; ERK AVP block: 27.9%; 15-hLO-2 inh: -28.8%; ALOX15 inhib: 12.6µM*

How did COc1ccc(C)cc1NC(=O)CSc1nnc(COc2ccccc2)n1Cc1ccco1 do in these assays?
CRE-bla Fsk: -25.1%; ERK AVP block: -29.6%; 15-hLO-2 inh: 16.7%; ALOX15 inhib: -28.3%

Results for COc1cccc2[nH]c3c(N4CCC(C)CC4)ncnc3c12 ?
CRE-bla Fsk: 3.98µM*; ERK AVP block: -19.2%; 15-hLO-2 inh: 43.3%; ALOX15 inhib: -11.0%
